Laboratory results from PubChem BioAssay AID493185 (National Center for Advancing Translational Sciences (NCATS), 2011).
The source made the active and inactive calls. Calls come from the whole dose curve; as a rule, active = well fitted activation curve with a large enough effect; inconclusive = small, poorly fitted or top-dose-only effect; inactive = no such curve, though single readings can be large or run the other way.

experiment: Counterscreen for Identifying a Potential Treatment of Ataxia-Telangiectasia: Hit Validation; settings: cell-free AlphaLISA/AlphaScreen artifact counterscreen, PBS only, no cells; series mostly up to 76.9 µM; activation: at the top concentration; for activation: 0% is about no effect
Outline: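 Without cells, compounds at up to 76.7 uM final were combined with premixed anti-pKAP1/anti-KAP1 AlphaLISA bead reagents, protease inhibitors and lysis buffer; signal read after 6 hr at 25C to flag assay-platform artifacts.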
Potency is the fitted concentration of half-maximal effect.

SMILES | activation | Potency
CCOC(=O)c1cccc(N2C(=O)C3C4C=CC(CC4)C3C2=O)c1 (stereo not given) | 37.7% (inactive) | 
Oc1ccc(-c2nccc(-c3ccc(F)cc3)n2)cc1 | -7.52% (inactive) | 
NC(=O)c1cc2ccccc2o/c1=N/NC(=O)c1cccc(F)c1 | -3.76% (inactive) | 
CC(C)c1ccc(-c2cc(C(=O)N3CCOCC3)c3cc(Br)ccc3n2)cc1 | -10.5% (inactive) | 
FC(F)(F)c1cccc(OCC2CNC(=S)O2)c1 (stereo not given) | -12.3% (inactive) | 
CC(=O)NNC(=O)CN1C(=O)/C(=C/c2ccccc2)SC1=S | -5.26% (inactive) | 
C=CCSc1nc2ccccc2n1C(=O)/C=C/c1cc(OC)c(OC)c(OC)c1 | 2.26% (inactive) | 
Cc1cc(C)c2c(Cn3ccnc3)cc(=O)oc2c1 | 6.77% (inactive) | 
CCOc1cccc(/C=C/c2ccc3cccc(O)c3n2)c1OC | -10.7% (inactive) | 
C=CCN1C(=O)/C(=C/C(=O)OC)S/C1=N\NC(=O)c1ccccc1 | -6.92% (inactive) | 
COc1ccccc1-n1c(SCC(N)=O)nc2sc3c(c2c1=O)CCC3 | -8.27% (inactive) | 
O=C(Nc1ccc([N+](=O)[O-])cc1)c1cc2ccccc2nc1Cl | -3.28% (inactive) | 
NCC(=O)c1cccc2ccc[n+]([O-])c12 | -3.01% (inactive) | 
O=C(CNCc1cccs1)Nc1ccc(OC(F)(F)F)cc1 | 0% (inactive) | 
CCCCN(c1nc2ccccc2nc1Cl)S(=O)(=O)c1ccc(C)cc1 | -15.8% (inactive) | 
CCC(C)NC(=O)c1cn(CCOC)c(=O)c2c1c1ccccc1n2C (stereo not given) | -6.92% (inactive) | 
COc1cc(/C=C2\SC(=S)N(C(C(=O)O)c3ccccc3)C2=O)ccc1O (stereo not given) | -27.9% (inactive) | 
O=C(CCCC(=O)N1CCCC1)N1CCCC1 | -23.8% (inactive) | 
COC1=C(N)C(=O)c2nc(-c3nc(C(=O)O)c(C)c(-c4ccc(OC)c(OC)c4O)c3N)ccc2C1=O | -20.5% (inactive) | 
C[C@@H]1Cc2c(O)c(O)cc(O)c2C(=O)O1 | -9.77% (inactive) | 

SMILES | activation | Potency
O=C(Nc1cnn(C23CC4CC(CC(C4)C2)C3)c1)c1cnn2cccnc12 | 9.77% (inactive) | 
CCOC(=O)C1=C(C)N(c2ccc(OC)cc2)C(=O)/C1=C\c1ccc(O)c(OCC)c1 | -32.8% (inactive) | 
CCOC(=O)C1CCN(C(=O)c2cc3cc(Cl)ccc3[nH]2)CC1 | -3.28% (inactive) | 
CC(Oc1ccccc1)C(=O)Nc1cccc(NC(=O)c2ccco2)c1 (stereo not given) | 14.3% (inactive) | 
COc1ccccc1N1CN(CCc2ccccc2)CNC1=S | -36.2% (inactive) | 
CC(C)CC(=O)Nc1c2c(nn1-c1cccc(Cl)c1)CS(=O)C2 (stereo not given) | -5.74% (inactive) | 
CNC(=S)N(CCc1c(C)[nH]c2ccc(Cl)cc12)Cc1cccnc1 | -17.2% (inactive) | 
CCOC(=O)CNS(=O)(=O)Cc1ccccc1 | 6.77% (inactive) | 
COc1ccccc1S(=O)(=O)Nc1ccc(-c2nnc3n2CCCCC3)cc1 | -2.46% (inactive) | 
Cc1ccc2c(c1)C(c1ccccc1)N(C(=O)CC(C)C)CC(=O)N2 (stereo not given) | 13.5% (inactive) | 
Cc1nc(SCC(=O)Nc2cc(C(N)=O)cc(C(N)=O)c2)c2c(C)c(C)sc2n1 |  | 51.9 µM (active)
CC(=O)Nc1ccc(NC(=O)CSc2nnnn2-c2ccc(F)cc2)cc1 | 2.26% (inactive) | 
CCN(CC)CCNC(=O)CCc1c(C)nc2c(c(C)nn2-c2ccc(C)cc2)c1C | 17.7% (inactive) | 
CCOC(=O)Cc1csc(NC(=O)CSc2nnc(C(C)C)n2C)n1 | -24.6% (inactive) | 
O=C(C(c1ccccc1)c1ccccc1)N1CC[C@@]2(O)CCCC[C@H]2C1 | -23.1% (inactive) | 
CN(C)c1ccc2nc3ccc(=[N+](C)C)cc-3sc2c1 |  | 11.6 µM (active)
COc1ccc(NC(=O)C2CC2)cc1OC1CCCC1 | 8.2% (inactive) | 
CCn1c(N2CCN(CC(=O)c3c[nH]c4ccccc34)CC2)nc2c1c(=O)[nH]c(=O)n2C | 14.3% (inactive) | 
COc1ccc(-c2csc(-c3ccc(O)cc3)n2)cc1 | 4.1% (inactive) | 
CC(C)C1CC(CCN)(c2ccccc2)CCO1 (stereo not given) | 1.5% (inactive) | 
